Reference: the supplement of paper PMC11417369
Whole data set: some 25,000 sequences, median “ln(normalized median fluorescence intensity)” near 6.7, cut for the highest 2% near 10. The sample holds the highest values, similar sequences and a random draw of the others, so the mix is not that of the screen.

test system: PfHDP1 homeodomain (GST-tagged); experiment: gcPBM binding intensity (ln(normalized median fluorescence intensity)); higher = stronger DNA binding
Procedure, shortened: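 For binding intensity, the highest Masliner-normalised natural-log median intensity across replicate spots of either probe orientation was taken. Protein bound to the array was stained with Alexa488 anti-GST antibody and scanned at 488 nm. The protein, GST-tagged P. falciparum DNA-binding domains from E. coli at about 25 μg on average, had been applied for 1 h to an Agilent 4 × 180k array of primer-extended double-stranded 36-bp intergenic genomic probes and negative controls.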

| Sequence | gcPBM binding intensity (ln) |
| --- | --- |
| TCTTCTTTTTTTTTTTTGTATTATTATAAATATTAT [CACACA_negctrl_site1668] | 6.53 |
| CAATAAATCGAAATCGTGCACGGACACATGCAGTAG | 10.9 |
| CAAAAAAACAAACACACACACACACCCATATATATA [CACACA_site3653] | 6.85 |
| TATAATTATTTTTTCACACATATGTATTTATATATA [CACACA_site4205] | 7.05 |
| TATTTTATCATTTGCACACGCACACCGACATAAAAA [CACACA_site4348] | 10.6 |
| ATTATATATATATATACACACACACCCTAAAAATAT [CACACA_site8463] | 7.22 |
| TATTATTTAATCAAATGTACATAGAAAATGTATGTA [XGTACX_site4433] | 6.21 |
| AAAATTTAATATAATGCACACATAAAAAAAAAAAAA [CACACA_site7923] | 10.4 |
| TATATATAATATTATACACACATATATGCATAATAT [CACACA_site54] | 7.56 |
| GTCGAGGATATATAAAGTACATATATATATATGATA [XGTACX_site1128] | 6.41 |
| ATATCAAACTAGAATGTGCGCATGCATTCAAGTTTT | 6.54 |
| TTTGAAATAAATAATGCACACTCTACATATATACGT [CACACA_site2244] | 10.6 |
| ATATATATTATTTCTACACACATATATATAATATGT [CACACA_site3374] | 6.9 |
| AATTTTATTCATTGAGCACACAAAATAAATTATCAA [CACACA_site9079] | 6.73 |
| CACTGTAAATAGAAAGTGCAAAAATTGTAAATAAAA [GTGCAC_site9980] | 9 |
| GTAAAATTTCGGATTTGTACACATGGCTATGAAAAA [XGTACX_site939] | 6.57 |
| TGAAATTTTATTAATGTGCACATATATTTATTGTTC | 10.8 |
| ATATATATAAATATATGTACATAAATATATTTGTAA [XGTACX_site6715] | 6.71 |
| TTCTTTTTAATGTCGGTGCAACTCCATAAAAACAAA [GTGCAC_site9488] | 10.9 |
| ATAGAAGGCAACTTGGTGCACAAAAAAAAAAATAAT | 10.5 |
| TAACCTAAAATAACTACACACACATAAAAAAAAAAA [CACACA_site8807] | 6.58 |
| TTATAAAGAAAAAATTGCTTTAAAAGAAAGATTACA [CACACA_negctrl_site960] | 5.87 |
| TAAATATAAACACAAACACACACATATATATATATA [CACACA_site7978] | 9.27 |

| Sequence | gcPBM binding intensity (ln) |
| --- | --- |
| AAAATATAAAATAATGCACACATAAACAAAAAATCA [CACACA_site8382] | 10.5 |
| ATAAAATATATATATATAAAAATAAATACATAAATA [GTGCAC_negctrl_site157] | 6.31 |
| AATTATATATAAAGAAGTACTATTTCAAGGAGTTTT [XGTACX_site3837] | 6.34 |
| GTTTTTAGTATTTTTTGTACTTAATACATAGCCTTA [XGTACX_site7318] | 6.22 |
| TAAATTGGTGCAAAGTGTACATATATATCTTTCCTA [XGTACX_site5458] | 10.4 |
| ATTAAAAAAAAAAAAAAAAAAAAAAAAAAAAAAAAA [CACACA_negctrl_site1060] | 6.3 |
| ACATAAAATTGGAGCAAACACACAAGGTTGAAATTA [CACACA_site505] | 7.16 |
| TTTTATTCCTTCTTTGCACACGTTTAAAAATATATA [CACACA_site2899] | 10.3 |
| ATATATATATATAAATGTACATTTTTCAATAGTTTT [XGTACX_site7449] | 8.98 |
| TAGGTACATAAATTGGTGCAAAGTGTACATATATAT | 10.8 |
| TTGTTCTTTTGAAAGGTGCAAAAGAAAAATAATTAA | 9.53 |
| TCCTTAAAATATGGTTGTACGTACATCCTAGGTGTT [XGTACX_site7068] | 6.52 |
| ATACATAAAATTAAAACACACATTTGATTAAATACG [CACACA_site7088] | 6.6 |
| AATGTTAAACTATGATGTACGGTTAAAAATATAATT [XGTACX_site893] | 6.43 |
| TGTGCCCAAAATTATGCACACACCTAAAATTAATTT [CACACA_site2914] | 10.5 |
| ACTAAACTTTTATGTACACACATATAACATTAATTT [CACACA_site5276] | 6.98 |
| CTTGTCATTTTGCACACACACATGTATAGGTTATTA [CACACA_site7431] | 10.9 |
| TATGCACCCAGACACACACACACAACTAAAAAATAA [CACACA_site2567] | 8.1 |
| AATCATAAACATTATGCACACAAAAATAAAAAAAAA [CACACA_site8289] | 8.58 |
| ATAAAAATCAAAAAAAATACATAATAGTAATAATAA [GTGCAC_negctrl_site481] | 6.42 |
| ATAAAAATATTGTCTAGTACATATTTATAATAAAAA [XGTACX_site7523] | 6.54 |
| CATATATACAGTAACACACACAAAAAAATATGAATA [CACACA_site3996] | 6.91 |
| TATTATAAAATATACACATGCAAAAACAAAATTTAC [TGCATGCA_site1051] | 7.03 |

| Sequence | gcPBM binding intensity (ln) |
| --- | --- |
| GAATATAATCTGTATTGTACGAAAGTTGAACACTTG [XGTACX_site8895] | 6.3 |
| TATATATATATCAAGTGTACTTGTGTTTGTAATATT [XGTACX_site8854] | 8.6 |
| TTACTTGTTTATTTTTTTTTTTTTTTTTTTTTTGTT [TGCATGCA_negctrl_site103] | 5.62 |
| CATATAAATACATGCACACAAAAATATCAATACATT [CACACA_site2392] | 8.76 |
| AATATTCAATATAAAGTGCATTATTGTGGACCTAAT | 8.94 |
| TATCCTAACTTTAGATGTACACAAATAAAAAAAAAA [XGTACX_site4491] | 6.32 |
| TGGAGGATAGTTCACAGTACCCAGTAACTCTACGGA [XGTACX_site4930] | 6.22 |
| TTACATATATTGGGGTGTACATATATTTTCCTTCAC [XGTACX_site6224] | 7.35 |
| CATTATATGATTTATGTGCACATTCATTTATTTTAA | 10.8 |
| ACAAATAAGTTTTGTAGTACTGTGTATATATATATA [XGTACX_site6901] | 8.95 |
| AATAATATTAACACACGTACAAAAGCAAACAACCAA [XGTACX_site7410] | 7.16 |
| TTTGTTATATTTAATACACACATATTATAAACACAT [CACACA_site7703] | 6.88 |
| AACTCATAGCGGTGTGCACACAAAAAATTAAAAAAA [CACACA_site3033] | 11 |
| CAATGTTAATATAATACACACAATATGTATTTGTCT [CACACA_site1162] | 6.8 |
| TTTTGAAGTAACAAATAAATAAATAAATATATAAAA [GTGCAC_negctrl_site517] | 6.53 |
| GAACAAATTAAATAGGTGCATTAACATGTTCTATTT [GTGCAC_site9729] | 10.1 |
| ATATATTTTTTGAATACACACATATTATCTGTAATA [CACACA_site4826] | 6.45 |
| TTGTGGATTTTGTGCGCACACACATGCAAAAAGAAA [CACACA_site1147] | 9.58 |
| TATATATATTAGTGTGCACACTTTTTATTTTTATCC [CACACA_site8506] | 10.5 |
| TAATTTCCTTAAGAATGTACTTACATTTTATTATTT [XGTACX_site5998] | 6.02 |
| ATATATATATATATTGTGCACAAAAAAAAATAAGCA | 10.7 |
| CCATTTTAAATATGCACACAGATGCACTAACCCATT [CACACA_site1883] | 9.9 |
| TTATTAAATAAAATCATGCACACAATATATATTTTA [CACACA_site2496] | 8.65 |

| Sequence | gcPBM binding intensity (ln) |
| --- | --- |
| ATATGTATGTATTTATTATTGTGCATTGTATTTATA [CACACA_negctrl_site664] | 10.3 |
| ATTTATATAAAGAATGTACACACAGAAATGCACCCA [CACACA_site8715] | 10.7 |
| TAATTATCACATTGCACACACATTTCCTTTTACATT [CACACA_site3443] | 9.61 |
| TTATTTTCTTTCTATGCACACGCACGTATTTGCCCA [CACACA_site9104] | 9.79 |
| CTTTTTTTTTTATGCACACACAATTATACATTCCTT [CACACA_site3877] | 10.6 |
| ACTGAAAAAAGAAATACACACATTCTGGATCATATA [CACACA_site3860] | 6.47 |
| AAGAGAAAAATATGGTTGCACTAAAAATATATATTT | 8.26 |
| AAAGAAATGAAATATACACACATACCTATATACATA [CACACA_site7817] | 6.63 |
| TTGCAACTCTTCAATCGTACACATTATTTATTATAT [XGTACX_site1377] | 6.89 |
| TTATATAATTTAATAGTGCAATTATATTAATTTTTC | 8.66 |
| CATGTGCATATTAAATGTACATATATACATATATAC [XGTACX_site857] | 10.2 |
| ATCATTTTTAAAGGAACACACAAAAAAAATTAAAAT [CACACA_site4878] | 6.76 |
| GACTCATTAAGGATTATTCCTAATGATCAAAAGAAC [CACACA_negctrl_site515] | 6.54 |
| CAATTAAATATATGAACACACATGTGAACTTTCTAT [CACACA_site3977] | 6.36 |
| AAAATATTTATATTTACACACACATAATACATATAT [CACACA_site32] | 6.84 |
| GTATCAATAAAAAACAGTACATATATAATATATTTA [XGTACX_site1083] | 6.24 |
| AACTGAGAAACCGAAGTGCAATATGTATATATACAT | 9.08 |
| TTCATGCTTATATGTGCACACACAAAAGAAAAGAAA [CACACA_site1656] | 10.8 |
| TAATTATTACACGGTATTATATATAATATGTTAAAA [GTGCAC_negctrl_site134] | 6.6 |
| TCTTCATAAAAATAAAGTACATTATATATATAAATA [XGTACX_site3775] | 6.37 |
| TAGCTTATAAGATATGCACACACAACACTTACAAAA [CACACA_site8174] | 9.5 |
| AATTATTAGCGTGGTGTGCACAAAATTATGGACACA | 9.8 |
| ATAAAATATAGGTATGCACACACATATACTTCTGTG [CACACA_site8398] | 8.84 |
